A selection: hits, their analogues and other compounds. The true share with any hit is near 19%.
HT1080NT lethal: kills 2HG-producing HT-1080-NT fibrosarcoma cells; Potency, µM (series often up to 46.1 µM), for inactives: top-dose activity, negative = less viability, hits mostly cytotoxic; HT-1080-NT fibrosarcoma viability, CellTiter-Glo ATP luminescence, 48 h; AID 686970; 360,000 tested, 1.6% active;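 also: NT is the 2HG producing partner of a matched IDH1 knockdown line; potency is read from the fitted curve at half-maximal effect; 0% = DMSO-treated cells and -100% = media-only wells without cells; nearly all actives have a fitted effect of over 55% in size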
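Compounds were tested in concentration-response format on HT-1080-NT cells for 48 hours at 37 degrees C. Cell viability came from CellTiter-Glo luminescence; curves were classified by r2, response magnitude and activity.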
DT40 TDP1 CPT: growth inhibition of DT40 Tdp1-/-;hTDP1 cells with camptothecin (screen for TDP1 inhibitors); 420,000 tested, 12% active; Potency, µM (highest dose often 46.2 µM), for inactives: at the top dose activity change, negative = growth inhibition, usual class: inhibitors; chicken DT40 Tdp1-/-;hTDP1 cells + 20 nM CPT, ATP luminescence, 48 h; also: potency is read from the fitted curve at half-maximal effect; nearly all actives have a fitted effect of over 55% in size
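Chicken DT40 Tdp1-/- cells complemented with human TDP1, 400 cells/well, exposed to compounds plus 20 nM camptothecin for at least 48 h at 37 C; viability read as ATP content by CellTiter-Glo luminescence.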
HT1080 IDH1KD tx: toxicity to HT-1080 IDH1 knockdown cells (counter line); HT-1080 IDH1 knockdown viability, ATP luminescence, 48 h; Potency, µM (top dose mostly 46.1 µM), inactives show top-dose activity, negative = toxicity, usual class: cytotoxic; 360,000 tested, 2% active; AID 686971;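 also: potency is read from the fitted curve at half-maximal effect; 0% = DMSO wells and -100% = cell-free medium wells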
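IDH1KD HT-1080 cells, 750/well, RPMI + 5% FBS; compound pinned after 2 h settling; 48 h, 37 °C; CellTiter-Glo luminescence; % activity normalised to DMSO and no-cell wells; curves fitted, classed by r2 and efficacy.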
IL1B secr inh: inhibitors of inflammasome signaling (IL-1 beta secretion). THP-1 LPS/ATP IL-1B secretion, AlphaLISA, 16 h; stronger effect = lower value. activity change, % at 57.5 µM. 360,000 tested, 4.7% active; in the data active = activity change below about -50%; inconclusive = mostly about -30% to -49%
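Secreted IL-1B measured by AlphaLISA bead assay after 16 h compound exposure of THP-1 cells; compounds (final up to 57.5 uM) added 1 h before LPS (250 ng/mL) and ATP (1.25 mM) stimulation; lower signal means less secretion.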
ELG1 DNA repair: blocks ELG1-dependent DNA repair in HEK293T cells; 330,000 tested, 2.3% active; AID 504467; HEK293T ELG1-luciferase reporter, luminescence, 16 h; DNA damage induced by 5-fluorouridine; Potency, µM (series often up to 46.1 µM), for the others: at the highest dose activity change, negative = inhibition, hits mostly inhibitors; also: potency is read from the fitted curve at half-maximal effect; nearly all actives have a fitted effect of over 55% in size
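Luminescence from the luciferase reporter, measured 30 min after ONE-Glo reagent at room temperature, was the read-out. Beforehand, 2,000 cells per well were exposed for 16 hr at 37 °C to 5-fluorouridine together with compound or vehicle.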
DT40 TDP1 no CPT: qHTS for Inhibitors of human tyrosyl-DNA phosphodiesterase 1 (TDP1): qHTS in cells in absence of CPT; DT40 Tdp1-/- hTDP1 cells, no CPT, ATP luminescence, 48 h; AID 686978, 2013; Potency, µM (doses to about 46.2 µM), without a hit: at the highest dose activity change, negative = growth inhibition, hits mostly inhibitors; 420,000 tested, 15% active; also: potency is read from the fitted curve at half-maximal effect; nearly all actives have a fitted effect of over 55% in size
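Seeded 400 DT40-hTDP1 cells/well (vehicle DMSO, no 20 nM CPT); pinned compounds; ≥48 hr at 37 °C; CellTiter-Glo luminescence as viability measure.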
An asterisk follows results filed as active; ? = inconclusive; . = no result shown. Unless noted, calls follow the shape of the dose curve; as a rule, active = well fitted curve in the direction sought with a large enough effect; inconclusive = small, poorly fitted or top-dose-only effect, or another doubt; inactive = no such curve, though single readings can be large; an effect the other way counts as inactive or inconclusive. Unless noted, % is scaled to controls: 0 for no effect and ±100 for the full control effect.

SMILES	HT1080NT lethal	DT40 TDP1 CPT	HT1080 IDH1KD tx	IL1B secr inh	ELG1 DNA repair	DT40 TDP1 no CPT
O=S(=O)(Nc1ccccn1)c1cc(Cl)ccc1Cl	-3%	1%	7%	0	0%	17%
CCN1C(=O)[C@H]2[C@@H](c3ccc(-c4cccc(Cl)c4)cc3)N[C@@](C)(C(=O)OC)[C@H]2C1=O	0%	16µM*	-12%	-5	?	13µM*
COc1ccc(Cc2nc3ccc(C(=O)N4CCN(C)C(C)C4)cc3o2)cc1OC (stereo not drawn)	-18%	?	-17%	-1	-4%	18µM*
COc1ccc(-c2cc(C(F)(F)F)nc(SCC(=O)N(C)Cc3ccccc3)n2)cc1	.	23µM*	.	.	.	?
CCn1nc(C)cc1C(=O)N1CCCC(C(=O)c2ccc(OC)cc2C)C1 (stereo not drawn)	1%	23µM*	-10%	54	?	9.2µM*
COc1cc(C2Oc3nc(SC)nnc3-c3ccccc3N2C(C)=O)cc(Cl)c1OC (stereo not drawn)	.	8%	.	.	.	7%
CC1CCN(C(=O)Cn2c(=O)n(CCc3ccccc3)c(=O)c3ccccc32)CC1	-10%	15µM*	-11%	5	?	16µM*
O=c1cc(-c2ccccc2)[nH]c2nc3ccccc3n12	?	9.2µM*	?	15	?	9.2µM*
Clc1ccccc1-c1nnc(-c2ccc3c(c2)OCO3)o1	-12%	?	-4%	15	?	?
CCCn1c(C)cc(C(=O)COC(=O)CN=C2NS(=O)(=O)c3ccccc32)c1C	7%	?	8%	5	3%	9%
Cc1ccc(SCC(=O)Nc2ccc(N3CCN(C)CC3)c(F)c2)cc1	-2%	?	-14%	11	?	21µM*
O=C(Nc1ccccc1)c1sc(Cl)nc1-c1ccccc1	5%	?	6%	10	6%	?
COc1ccc(NC(=O)N2CCCC3(CCN(S(=O)(=O)c4ccccc4)CC3)C2)cc1	.	14%	.	.	.	-27%
CCOC(=O)CC1C(=O)NCCN1C(=S)NC(=O)c1ccc(C)c(Br)c1 (stereo not drawn)	1%	5.8µM*	6%	-16	.	5.2µM*
CN(C(=O)COC(=O)c1ccc2c(=O)n3c(nc2c1)CCC3)C1CCS(=O)(=O)C1 (stereo not drawn)	-8%	8%	-10%	-70*	?	-2%
N=c1n(Cc2ccccc2Cl)c2ccccc2n1CC(O)c1ccco1 (stereo not drawn)	-17%	-27%	-19%	-4	?	?
COC(=O)c1cc2c(C(F)(F)F)nn(C)c2s1	12%	9%	11%	23	1%	11%
COc1cc(OC)c(NC(=O)CCc2ccccc2)cc1Cl	-3%	-6%	0%	8	5%	-14%
COc1cc(-c2nnc(SCC(=O)N(C)C3CCCCC3)o2)cc(OC)c1OC	.	12µM*	.	.	.	5.8µM*
COc1ccc(-c2cc(C#N)nc(Cl)n2)cc1	7.3µM*	4.1µM*	9.2µM*	.	5%	4.6µM*
COc1ccc(N2C(=O)C(F)(F)C2c2ccc(C)cc2)cc1OC (stereo not drawn)	-10%	28%	6%	42	-2%	-17%
O=C(C[n+]1cc(-c2ccc(Cl)cc2)n2c1CCCCC2)c1ccccc1	-7%	6.5µM*	-14%	-62*	-2%	6.5µM*
COc1ccc([C@H]2C(C(=O)O)=C[C@@H](C(C)(C)C)N2S(=O)(=O)c2ccc(C)cc2)cc1OC	-7%	7%	-1%	37	5%	2%
CCN(CCNC(=O)CN(C)S(=O)(=O)c1cccc2nsnc12)c1ccccc1	9%	-28%	-3%	-8	23µM*	?
Cc1ccc2c(Cl)cc(Cl)c(OCC(=O)NC(C)(C)C)c2n1	-20%	?	-16%	11	?	23µM*
SMILES	HT1080NT lethal	DT40 TDP1 CPT	HT1080 IDH1KD tx	IL1B secr inh	ELG1 DNA repair	DT40 TDP1 no CPT
COc1ccc(S(=O)(=O)Nc2nc3ccccc3nc2NCC2CCCO2)cc1 (stereo not drawn)	2%	12%	2%	40	?	?
CN(/N=C/c1cc(Cl)cc(Cl)c1O)C(=S)NC(C)(C)C	?	?	-20%	0	?	16µM*
CN1CCN(Cc2cc(Cl)c3cccnc3c2OC(=O)c2cccs2)CC1	-5%	4.6µM*	-11%	3	?	4.6µM*
CCOc1ccc(C(=O)c2cn(CC(=O)Nc3ccc(Cl)cc3)c3cc4c(cc3c2=O)OCO4)cc1	.	?	.	.	.	13µM*
CCC(=O)N1CCc2cc(Br)cc(S(=O)(=O)N3CCN(c4ccc(C(C)=O)cc4)CC3)c21	.	-9%	.	.	.	-10%
Cc1cccc2sc(=S)[nH]c12	-15%	?	-18%	22	.	?
O=C(CN1CCN(C(=O)c2ccco2)CC1)Nc1ccccc1-c1ccccc1	-4%	26µM*	-3%	13	-15%	?
CC(C)C[C@H]1CN([C@@H](Cc2ccc(O)cc2)CN2CCC[C@H]2CN2C(=O)C(=O)NC[C@@H]2Cc2ccccc2)C(=O)C(=O)N1CC1CCCCC1	-19%	?	-29%	?	.	21µM*

Screening data as filed in PubChem BioAssay.
